Experimental findings from publication PMC12136788 are described below.

Where a chain is given by its changes, count along the chain named. Whole data set: some 5,800 sequences, median “enrichment r” near 0.54, cut for the highest 2% near 16. The list comes from a sample in which the highest values are over-represented; it also holds similar and randomly drawn sequences.

Sequences and labels used below:
B1: ENSG00000069329:stop:overlap|stop_codon|ENSG00000069329|stop_codon|NA|stop_codon (ssRNA)
RNA: GGGAGUUCUACAGUCCGACGAUCUGGAGAAGGGGCCCCACAGACCGUUCGGGAUUAAGACCAGCCCGAUUUGGCCUGCGGGAUAGGGGACAGCAGGAGGAAGGCCGCGGGCAGGCUGAUCCGGGCCGGGGUGGGCGGCGGCUCCAACAGAGGAUUGAGCAUCA
B2: chr16:58599380:58599482:-|5pUTR|ENSG00000125107|unk|total|mutant (ssRNA)
RNA: GGGAGUUCUACAGUCCGACGAUCCAGAACAGAGUAAGACCCCUGGUAAAGAAGAACUGAAGAUAUUAUACAGAUACCAGAUACCGCCUAAUUACAAAGAAAGCAUUAACCUGCCUCUGAGGUGACUAAAGGGGAAUAAUGGUGCAACAGAGGAUUGAGCAUCA
B3: chr11:113276125:113276317:+|3pUTR|ENSG00000149294|msi1|FALSE|unique (ssRNA)
RNA: GGGAGUUCUACAGUCCGACGAUCGUCCGUGUAAAAUAGCUGCCUUUUAUUUUUUAAGGUAACAAAUACCACCUAGAGGUAGGUAGGAUCAUCCCACGCUUGCUUUAGCACAGGACAACUUUACAAAACAUGAUUGUUUACAGCCAACAGAGGAUUGAGCAUCA
B4: chr14:53038166:53038268:-|3pUTR|ENSG00000100523|unk|total|mutant (ssRNA)
RNA: GGGAGUUCUACAGUCCGACGAUCGAGCUUUUGGCAGAGUCUUCGGGGUUUUCCCGGUAUAAAAUCAUAUCAGCGAAGAGAGCCCGUUUGAUUUCUUUUCCCAGUUGGAUGCCUUUUAUUUAUUUCUCUUGCCUGAUUGCUCUACAACAGAGGAUUGAGCAUCA
B5: chr2:39051162:39051270:-|CDS|ENSG00000115904|unk|total|mutant (ssRNA)
RNA: GGGAGUUCUACAGUCCGACGAUCAAAUAUAUUCCGUCGCACCGCCGAUAUACAUGAACUCCGUGUAAAGUUACUGGGCCAUACCGAAGAUACAGCCGAAAUGACAGAUGAAGGCAGUCCCCAUCCACCCGCCGGAAGCUGCUUCAACAGAGGAUUGAGCAUCA
B6: chr9:96818597:96818698:-|CDS|ENSG00000196597|unk|FALSE|unique (ssRNA)
RNA: GGGAGUUCUACAGUCCGACGAUCGGAGAAACCAUUCGAAUGUCAUGAAUGUGGGAAAUCUUUUAACUAUAAGUCAAUCCUCAUAGUGCAUCAGAGAACUCACACAGGGGAGAAACCUUUUGAAUGUAAUGAAUGCGGGAAAUCCAACAGAGGAUUGAGCAUCA
B7: chr10:128104542:128104643:-|CDS|ENSG00000148773|msi1|total|mutant (ssRNA)
RNA: GGGAGUUCUACAGUCCGACGAUCAAGUGAUGAGAAAAAUAUCAACACAUUUGUGGAAACUCCAGUGCAGAAACUGGACCUGCCCGGAAAUUUACCUGGCAGCAAGAGACAGCCACAGACUCCUAAGGAAAAGGCUGAGGCUCUCAACAGAGGAUUGAGCAUCA
B8: chr4:138167974:138168075:-|3pUTR|ENSG00000151012|msi1|total|mutant (ssRNA)
RNA: GGGAGUUCUACAGUCCGACGAUCCACAAAAUCUGCAUUGUCCAUGUGAGUAAAGUAAAAUAAUUCCUGUUAUUUUUUUCUGUCCGAAAUAAGUAUGGAGGAUAUGUUUUUAAAAAUUUAUGAGUUAAUUGAAAUAUCCAUAUACAACAGAGGAUUGAGCAUCA
B9: chr5:38481646:38481747:-|CDS|ENSG00000113594|unk|total|mutant (ssRNA)
RNA: GGGAGUUCUACAGUCCGACGAUCCAGACCUCAGGCCAAUGUAAAUACAUGGAAUUCCGUGUCUCCAGACUCUCCCCGAUCCACCGACAGCAACAGUGAGAUUGUCUCAUUUGGAAGUCCAUGCUCCAUUAAUUCCCGACAAUUCAACAGAGGAUUGAGCAUCA
B10: chr13:69700593:69701701:-|three_prime_utr|ENSG00000150361|control|control|control (ssRNA)
RNA: GGGAGUUCUACAGUCCGACGAUCUUGAAUGGCAAGAAUGAGAACUUCCAGAGAUGAAAACUCUUCAAGAACAAGGAUCUCUGUAGCGUUACCUACUGAUGUUGAAAGAGUUAGUAGAUCAAACAGAAUAGUAGGAAACAAGAACAACAGAGGAUUGAGCAUCA
B11: ENSG00000198589:be:win_251|CDS|ENSG00000198589|bound_else_gene|NA|bound_elsewhere_windowed (ssRNA)
RNA: GGGAGUUCUACAGUCCGACGAUCUCAUUAUCCAAGAAGGUGAGAGUAUUAACUGCAUGGUGGACCUACUGGAAAAAUGUGACAUUACGUGCCAAGCAGAAGUCUGGAGCAUGUUUACAGCCAUUCUGAAGAAAAGCAUACGGACAACAGAGGAUUGAGCAUCA
B12: chr11:27368498:27368690:-|CDS|ENSG00000205213|msi1|FALSE|unique (ssRNA)
RNA: GGGAGUUCUACAGUCCGACGAUCACCCCUUUGUUUGCCAUUUCCUACAGGUGAAACGCCAUCAUUAGGAUUCACUGUAACGUUAGUGCUAUUAAACUCACUAGCAUUUUUAUUAAUGGCCGUUAUCUACACUAAACUAUACUGCAACAGAGGAUUGAGCAUCA
B13: chr7:123692404:123692516:-|CDS|ENSG00000106299|unk|FALSE|unique (ssRNA)
RNA: GGGAGUUCUACAGUCCGACGAUCCCUGCCUUCUGAUGGGGACCAUCAGGUUCCAACUACUGCAGGAAACAAAGCAGCUCUUUUAGAUCAAAUUAGAGAGGGUGCUCAGCUAAAAAAAGUGGAGCAGAACAGUCGGCCAGUGUCCAACAGAGGAUUGAGCAUCA
B14: chr5:139396562:139396955:-|CDS|ENSG00000170469|control|control|control (ssRNA)
RNA: GGGAGUUCUACAGUCCGACGAUCAGGGGUCCACAAGGUGGGGGCUUGUAGCCUAGGGGAGGAGCUGGGUCUUUGUUGUCUGGUAGGCACCACCGCUUCCUUUGGGUAUUUAAUCCCUUCCUAUAUAAACAGCCCUGGUUACCCCAACAGAGGAUUGAGCAUCA
B15: chr1:113764432:113764533:-|3pUTR|ENSG00000081019|msi1|FALSE|bound_elsewhere (ssRNA)
RNA: GGGAGUUCUACAGUCCGACGAUCAAAAUAUUCUGAAAUAGGUUAAAUCUUAUAUAAAUAUUACUUUGUGCAAUAUUGUUGUGUAGUUAAAUGCAUAUUAGCAAAGUAUAGAGGUCACUGUGUAAACCGAUAGAAAAGUAACCACAACAGAGGAUUGAGCAUCA
B16: ENSG00000070961:be:win_6151|3pUTR|ENSG00000070961|bound_else_gene|NA|bound_elsewhere_windowed (ssRNA)
RNA: GGGAGUUCUACAGUCCGACGAUCCAAUCACUUUUUCUCUUUUAUCCUCUAACCAAAAAAUUGUUUAAUUUUGCAUCCCAAAUGUUUUUAAUCUUUGUAUAUUUUUUAAAAAUCCUUUUCUCCUCAUCAUUGCCUUUUUUGUGGCAACAGAGGAUUGAGCAUCA
B17: chr8:94436494:94436868:-|CDS|ENSG00000265817|control|control|control (ssRNA)
RNA: GGGAGUUCUACAGUCCGACGAUCAAUAGUAGAAAAGAAUAGAUGUUGGGAUAUCAUAGCAGUUAACUAUAAUGCAAUUGGAGUAGACCGCCCUCCUCGAACAGCACAGGGCCUACGCACCCUUUAUAAAAGGCUCAAAGAAUACAACAGAGGAUUGAGCAUCA
B18: chr11:101473508:101473773:-|CDS|ENSG00000137672|control|control|control (ssRNA)
RNA: GGGAGUUCUACAGUCCGACGAUCUCCUCAAAUAAUAUCUGAAGGUCUUUAUGCAAUUGCUGUAGUUUUAAGUUUCUCUAGGAUAGCUUAUAUUUUACCAGCAAAUGAAAGCUUUGGACCUCUGCAGAUAUCACUUGGAAGAACCAACAGAGGAUUGAGCAUCA
B19: chr1:229632307:229632408:+|CDS|ENSG00000135763|unk|total|mutant (ssRNA)
RNA: GGGAGUUCUACAGUCCGACGAUCAUUUUAUAAGAAAAAGCUUGAACUGAAGGAAGAUAUUGUUGAAAGGCUUUGGAUCUAUACCGAUAACAUUUUACACCGCAGAAAAUUGCAGAAUCUCCUCAAGAAUGGAAAGACCAUUAACAACAGAGGAUUGAGCAUCA
B20: chr6:75256125:75256201:-|CDS_3pUTR|ENSG00000112697|msi1_unk|FALSE|overlapping (ssRNA)
RNA: GGGAGUUCUACAGUCCGACGAUCUUUGGGGAUUGCUUACAUCGCUGUUGGAUCCAUCUCCUUCCUUCUGGGAGUUGUACUGCUAGUAAUUAAUCAUAAAUAUAGAAACAGUAGUAAUACAGCUGACAUUACCAUUUAAUUUUACAACAGAGGAUUGAGCAUCA
B21: chr6:75256125:75256201:-|CDS_3pUTR|ENSG00000112697|msi1_unk|total|mutant (ssRNA)
RNA: B20 RNA with U83C, A84C, U102C, A103C, U111C, A112C
B22: chr1:113764432:113764533:-|3pUTR|ENSG00000081019|msi1|total|mutant (ssRNA)
RNA: B15 RNA with U38C, A39C, U83C, A84C, U98C, A99C, U108C, A109C, U130C, A131C
B23: chr10:113908677:113908778:+|3pUTR|ENSG00000196865|unk|total|mutant (ssRNA)
RNA: GGGAGUUCUACAGUCCGACGAUCAGCUAUGCUCCUUACUUACUUCUUUUAUUAUAAACAAAUUCCUUUGCUUUGGCUGAUACCCGCUGAGUCAUUGAUCAUCAUUGGUACCAUGAUAUUGUAAUCUAUGCUGCUAUUUGGCACCAACAGAGGAUUGAGCAUCA
B24: chr5:113019263:113019364:+|3pUTR|ENSG00000172795|msi1|FALSE|unique (ssRNA)
RNA: GGGAGUUCUACAGUCCGACGAUCCUCAACUGUGAAUGAAAUUUAGAAAGAUAAUUCUUCAGCAGUUGGUUGAUUAGAUGGGUUAGUGCUUUUGGAAUAUAUAACAGUAGACUUGUAUUCUUUAUGCACUAUACAUAUGAUACGCAACAGAGGAUUGAGCAUCA
B25: ENSG00000070961:be:win_6101|3pUTR|ENSG00000070961|bound_else_gene|NA|bound_elsewhere_windowed (ssRNA)
RNA: GGGAGUUCUACAGUCCGACGAUCUAAAGAUCUUGGAUCCCAUUAUAUAGUAUGUAUAGCUGAAAUCUGUAAUUCAAUCACUUUUUCUCUUUUAUCCUCUAACCAAAAAAUUGUUUAAUUUUGCAUCCCAAAUGUUUUUAAUCUCAACAGAGGAUUGAGCAUCA
B26: chr10:92030311:92030412:+|3pUTR|ENSG00000095564|unk|FALSE|unique (ssRNA)
RNA: GGGAGUUCUACAGUCCGACGAUCAUAUAAGAUUGAAACUGUAAAAUAUAUGCAACUGUGUGUUAUUUGUAGGAAAUGGUCACUAGAAAGAGCAAAAGAUUAUUCAGGUAUACAGGUUUUUUUUCAUUGUUUAGGAUUUUAACUCAACAGAGGAUUGAGCAUCA

Chain of MSI1 full-length (Q61474 whole entry): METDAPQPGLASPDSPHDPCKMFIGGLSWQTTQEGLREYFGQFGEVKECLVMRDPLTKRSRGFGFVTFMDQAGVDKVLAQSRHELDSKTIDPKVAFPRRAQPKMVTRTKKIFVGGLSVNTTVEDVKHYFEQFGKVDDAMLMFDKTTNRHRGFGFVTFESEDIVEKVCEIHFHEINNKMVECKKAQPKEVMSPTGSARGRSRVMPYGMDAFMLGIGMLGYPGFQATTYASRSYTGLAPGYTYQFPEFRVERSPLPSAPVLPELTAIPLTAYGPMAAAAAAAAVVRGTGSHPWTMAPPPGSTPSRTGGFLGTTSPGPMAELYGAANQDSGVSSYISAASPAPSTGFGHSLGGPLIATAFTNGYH

This assay concerns the target MSI1 full-length (mouse, UniProt Q61474 1-362). Briefly: nsRBNS (natural sequence RNA bind-n-seq); RBNS binding buffer (assumed for nsRBNS): 25 mM Tris pH 7.5, 150 mM KCl, 3 mM MgCl2, 0.01% Triton X-100, 500 ug/ml BSA, 20 U/ml SUPERase-In, 4 C; UNK is unkempt and MSI1 is Musashi-1; names of the RNAs are library labels; protein concentration not given here; high values mean tight binding.
For B1, the binding signal is 0.367 enrichment R. With B2 the figure was 0.791 enrichment R; with B3, 0.716 enrichment R; with B4, 0.36 enrichment R.

As to B5, the binding signal was found to be 0.566 enrichment R.

As for B6, the binding signal is 0.426 enrichment R. With B7 the figure was 0.365 enrichment R; with B8, 0.651 enrichment R.

As to B9, the binding signal stood at 0.459 enrichment R. For the molecule B10, the binding signal is 4.13 enrichment R. On to B11, for which the binding signal was 0.303 enrichment R. Regarding B12, the binding signal stood at 1.09 enrichment R. Next, B13: 0.703 enrichment R; B14: 1.74 enrichment R; B15: 51.3 enrichment R. Next, B16: 3.25 enrichment R. Consider B17, for which the binding signal amounted to 28.2 enrichment R.

In turn, B18 yielded a binding signal of 1.39 enrichment R. Next, B19: 0.623 enrichment R; B20: 18.4 enrichment R; B21: 0.387 enrichment R.

B22: the binding signal came to 0.583 enrichment R.

B23 yielded a binding signal of 3.24 enrichment R. For the molecule B24, the binding signal came to 1.92 enrichment R. B25 yielded a binding signal of 30 enrichment R. For B26, the binding signal turned out to be 6.54 enrichment R.
